Assays:
Assay in all cases: PBM binding z-score (relative to random genomic background probes); higher = stronger binding; sequences stand for … in GC…GCGATTGACAGCGTAGAATGAAGG
[1] = system: RARb homodimer (NR concentration 270 nM)
Summary of the method: (§1)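 Ligand-free nuclear receptor dimers were bound for 1 h to custom Agilent 4×180K protein-binding microarrays. Detection used antibodies against each partner (one per run). Binding z-scores rest on regression-normalized fluorescence, with random background probes as the reference.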

[2] = system: RARg:RXRa (NR concentration 270 nM, RXRa partner concentration 90 nM)
Summary of the method: as §1

[3] = system: RARg homodimer (NR concentration 270 nM)
Summary of the method: as §1

[4] = system: RXRa DBDmut IVT, anti-RXR (DBD mutation: RXRa K156A/R161A, NR concentration 90 nM)
Summary of the method: as §1

[5] = system: RXRa homodimer (NR concentration 180 nM)
Summary of the method: as §1

[6] = system: THRa:RXRa (NR concentration 90 nM, RXRa partner concentration 90 nM)
Summary of the method: as §1

[7] = system: THRa homodimer (NR concentration 90 nM)
Summary of the method: as §1

[8] = system: VDR:RXRa (NR concentration 270 nM, RXRa partner concentration 90 nM)
Summary of the method: as §1

[9] = system: VDR homodimer (NR concentration 270 nM)
Summary of the method: as §1

Row | Sequence | PBM binding z-score [1] | PBM binding z-score [2] | PBM binding z-score [3] | PBM binding z-score [4] | PBM binding z-score [5] | PBM binding z-score [6] | PBM binding z-score [7] | PBM binding z-score [8] | PBM binding z-score [9]
1 | ATCTCTAGGTAAAGTTCAATGAAAGATCGATAGA | 2.76 | 2.7 | 2.91 | 1.75 | 2.27 | 1.57 | 0.271 | 2.5 | 2.82
2 | TAGCCTATGTCAGATCGGGCCAGTATACGCTATA | -0.337 | -0.0162 | -0.00722 | -0.495 | -0.0681 | 1.45 | -0.592 | -0.407 | -0.48
3 | CGTCCAAGGTCAATGCTAGGTCTGTGAAAGCATT | 3.89 | 5.81 | 6.03 | 3.79 | 4.4 | 3.78 | 2.25 | 3.76 | 2.69
4 | AATACAGGGTCATCGTAGGCCGGAGTACGCACAG | 3.49 | 5.55 | 5.08 | 3.69 | 6.23 | 4.13 | 1.46 | 4.89 | 3.63
5 | CGTCCAAGGTCAGAGAGGTCAGTCAATGCCGAGT | 5.37 | 6.53 | 7.2 | 3.32 | 5.76 | 4.46 | 2.83 | 7.68 | 5.88
6 | ACTATTTGGTCAGCTGAGGTCACACACAATTCGG | 4.69 | 4.24 | 4.48 | 2.02 | 4.4 | 5.09 | 5.11 | 4.64 | 3.67
7 | CGAACGAGGCCATGAGTTGATAGCAAATGCCGAT | 0.354 | 0.599 | 0.821 | 0.851 | 0.328 | 0.837 | -0.151 | 0.155 | 0.777
8 | CCTTACGGGTTACTGACAGGTTATAGCATTTGGA | 0.885 | 2.22 | 0.806 | 0.177 | 1.54 | 1.11 | -0.00572 | 0.637 | 0.261
9 | TCATATAGGTAAAGGTGAAAGTCGAACGATATGA | 1.71 | 1.65 | 1.43 | 0.845 | 2.33 | 1.38 | -0.106 | 0.971 | 0.236
10 | TCTCGGAGCACACGAAGGTCAGAGCTTTCCAGAG | 2.66 | 2.84 | 1.83 | -0.242 | 1.7 | 1.35 | -0.853 | 0.634 | -0.73
11 | AAAACGAGGGCACGCTGAGTTGATAGCAGAGTAG | 1.08 | 2.13 | 2.34 | 2.08 | 1.62 | 1.94 | 0.0518 | 2.53 | 2.26
12 | CGAACTAGGTCAGAACAGGAGAGTGAAGGATGAT | 1.69 | 2.51 | 3.2 | 0.692 | 1.23 | 1.72 | 0.0817 | 0.035 | 0.129
13 | ATTCGGAGGACAAAGGTCAGAGCTACGCCAGTGA | 4.59 | 5.89 | 5.52 | 0.937 | 5.03 | 3.41 | 0.717 | 3.4 | 1.32
14 | TCTTGTCGATCAATAGAGGTTAAGAAAGTGCGCT | 1.53 | 0.847 | 0.688 | 0.601 | 1.46 | 1.94 | -0.159 | 1.86 | 0.435
15 | CGGACTAGGTCATCCAGGACAGTGAATACATTGA | 2.76 | 3.66 | 4.36 | 1.7 | 2.43 | 3.48 | 1.79 | 4.36 | 1.59
16 | CAAACTAGTTCAAGGTCAAAGTCGGTTTGTGCCA | 4.53 | 4.97 | 4.53 | 3.32 | 4.79 | 4.05 | 4.02 | 4.92 | 4.9
17 | GCTTACGGGTCAAAGGTTGTAGCATGAATAGAAT | 2.84 | 5.74 | 4.09 | 2.43 | 8.07 | 3.2 | 0.00313 | 4.66 | 0.93
18 | AGTCAAAGTTCATTTAGGTAACGTAAGATATGCT | 3.77 | 5.03 | 5.39 | 4.96 | 4.35 | 3.29 | 1.03 | 4.97 | 5.45
19 | CAAACTACGTCACCGGAAGGTCAAAGTCCGCATG | 4.23 | 4.01 | 2.91 | 0.765 | 3.55 | 2.88 | 1.47 | 3.23 | 2.03
20 | AGTCAAAGTTCAGGACGAGTTAACGTAAAGCACG | 3.1 | 4.4 | 4.71 | 2.71 | 3.19 | 2.57 | 0.422 | 2.96 | 2.59
21 | CGTCCAAGGTTAAAGGTCAGTGAAGAGATGACGG | 4.52 | 6.38 | 5.4 | 2.09 | 8.31 | 3.84 | 0.929 | 4.69 | 1.46
22 | ATATGTAGGTTAAGGGTCTTTCAGGTTGGTTCGC | 1.78 | 1 | 0.853 | 0.724 | 1.96 | 1.54 | 1.44 | 1.79 | 1.64
23 | TGGAGTAGGTTAGGGGCATTCAGAATGGCGTCGA | 1.6 | 0.847 | 0.846 | -0.404 | 0.803 | 1.51 | 1.06 | 1.05 | 1.57
24 | CGAACCAGGTCATCCAGGACAGTGAATACATTGA | 3.03 | 4.28 | 4.8 | 2.81 | 3.95 | 4.15 | 2.93 | 5.42 | 2.75
25 | ATCTCTGGGTAAGACTCAGTTCAGTGAAGAACGC | 0.372 | 0.252 | 0.292 | 0.0786 | -0.0436 | 0.589 | 0.517 | 0.528 | 1.27
26 | CCTAGCAGGCTAGGGTCACTCAAGCATTTCGCTT | 2.67 | 3.35 | 2.35 | 0.61 | 3.65 | 3.64 | 1.81 | 2.72 | 1.07

Row | Sequence | PBM binding z-score [1] | PBM binding z-score [2] | PBM binding z-score [3] | PBM binding z-score [4] | PBM binding z-score [5] | PBM binding z-score [6] | PBM binding z-score [7] | PBM binding z-score [8] | PBM binding z-score [9]
27 | AATACAGGGTCACTAGGACAGAGTAGGTACGAAT | 3.32 | 5.16 | 4.79 | 2.9 | 5.5 | 3.64 | 1.72 | 3.97 | 2.97
28 | CCTACTGGGCCAAAAAGGTCATTGCTGCCGATAA | 4.46 | 4.63 | 4.02 | 0.7 | 4.99 | 2.99 | 0.486 | 4.46 | 2.98
29 | CGTCAAAGTTCAAGGTAACGTGACAGAAAGCAGC | 3.72 | 5.21 | 5.97 | 4.54 | 4.26 | 2.99 | 1.08 | 3.71 | 3.04
30 | CCTTACGGGTCATGAGGTTATAGCACGACGAGCG | 3.4 | 5.79 | 4.57 | 1.85 | 6.48 | 3.62 | 0.938 | 4.92 | 1.91
31 | CAAACTAGGTCACAGACGTCAAAGTCCGTGCGTA | 3.28 | 4.49 | 5.14 | 1.98 | 3.61 | 3.32 | 1.23 | 3.26 | 0.686
32 | ACCTCTAGGTAAGACTCAGTTCAGTGAAGAACGC | 0.0203 | -0.0549 | -0.0332 | 0.371 | -0.0186 | 0.243 | 0.088 | 0.00811 | 0.678
33 | TCTAGTTGGTCAATGGTCACACACTCGAAATGCG | 1.54 | 1.02 | 1.31 | 1.16 | 0.996 | 0.262 | 0.437 | 0.851 | 0.178
34 | TCTATTAGTTGAAGGGCCACCGACGAGTCCGTTT | 0.971 | 0.277 | 0.128 | 1.69 | 0.47 | 0.074 | 0.396 | 0.591 | 1.35
35 | ACATACAGGTGATGAAGGTAACTCAGGCTATCAT | 0.492 | 0.787 | 0.615 | 0.27 | 0.874 | 1.16 | 0.135 | 0.555 | 0.174
36 | ATCTCTAGGTAAGACTCAGTTCAGTGACGAACGC | 0.735 | 0.464 | 0.443 | 0.676 | 0.364 | 0.824 | 0.878 | 0.924 | 1.74
37 | ACAGACAGGTGAGTGAAGGTGACTCAGCTGGACG | 0.821 | 0.36 | 0.791 | -0.543 | 0.523 | 2 | -0.223 | -0.119 | -0.311
38 | TTACCAAGGTGAAGGTCGTTGAGCCCTCTGTAGA | 1.79 | 1.3 | 1.08 | 0.1 | 1.59 | 2.14 | 0.652 | 1 | 0.688
39 | TCATATAGGTAAATGCTAGGTGAATGTCCGATCT | 0.278 | 0.529 | 0.626 | 1.46 | 0.893 | 1.49 | 0.604 | 0.74 | 0.143
40 | ATCGAAAGGTCCAGGTGAGTATAGAGAAAGGGAA | 0.976 | 0.8 | 0.946 | 0.31 | 0.494 | 0.94 | 0.905 | 0.18 | 0.121
41 | TCTATTAGTCGATTAGGGCAACCGAAACAGCGGA | 0.367 | 0.53 | 0.468 | 0.914 | 0.681 | 0.811 | 0.361 | 0.568 | 0.0266
42 | CAAACTAGGTCACGAATGGTCAAAGTCGAATGAC | 3.87 | 4.77 | 5.18 | 1.61 | 3.82 | 3.74 | 1.51 | 3.05 | 0.784
43 | ATATGTAGGTTAAGGGTTATTCAGGTTGGTTCGC | 1.91 | 2.11 | 1.34 | 0.963 | 2.75 | 2.37 | 1.52 | 3.27 | 1.83
44 | CCTGGTAGGTCATGGTCAGCTAATCTACAGTATG | 3.07 | 4.23 | 4.8 | 0.728 | 3.62 | 2.22 | 0.615 | 1.89 | 0.706
45 | CTACCAAGGTGAACAAGCTCGTTGATTACTATTC | 0.567 | 0.606 | 0.761 | 0.373 | 0.526 | 1.63 | 0.878 | 0.121 | -0.237
46 | CCGACTGGGGCAGAAAGGTTACCATCCCATCCGG | 2.3 | 1.44 | 1.19 | -1.13 | 1.48 | 0.817 | -0.666 | 0.789 | -0.162
47 | CCTTACGGGTCGCTCCAGGTTATAGCATCGGAGT | 1.07 | 0.907 | 1.08 | 0.0194 | 1.14 | 4.18 | 0.109 | 1.1 | 0.177
48 | GCGACTGGGGCAAAGCAGATTACCATAAGGTTGG | -0.011 | 0.122 | 0.273 | -0.0663 | 0.0208 | -0.00555 | -0.248 | -0.591 | -0.153
49 | CGTCAAAGTTCAACTAAGGTAGCGTAAAGCACGC | 4.16 | 5.74 | 6.39 | 4.42 | 4.96 | 5.06 | 0.699 | 4.35 | 4.01
50 | TCGAGTAGGTGAGTCGGGGCATTCAGCCAACATA | 0.348 | -0.294 | -0.378 | 0.0607 | -0.201 | 0.829 | -0.305 | 1.68 | 0.0574
51 | ACTAGTTGGTCAGCTGAGGTCATACACAATTCGG | 3.89 | 3.68 | 3.38 | 1.89 | 3.86 | 4.94 | 4.75 | 4.73 | 4.31
52 | TCTAGTTGGTCGAAGGTCACACACTCGAAATGCG | 3.99 | 4.39 | 3.86 | 1.37 | 4.15 | 3.07 | 1.83 | 3.37 | 1.97

Source: the supplement of paper PMC6555819
